# According to ChEMBL document CHEMBL1157539, “Thousands of chemical starting points for antimalarial lead identification” (Nature, 2010):
# Key:
# Type in all cases: functional
# Plasmodium falciparum [1] = test: GSK_TCMDC: Inhibition of Plasmodium falciparum 3D7 in whole red blood cells, using parasite LDH activity as an index of growth. Test compounds present at 2uM
# Plasmodium falciparum [2] = test: GSK_TCMDC: Inhibition of Plasmodium falciparum Dd2 in whole red blood cells, using parasite LDH activity as an index of growth. Test compounds present at 2uM
# HepG2 = test: GSK_TCMDC: Percent inhibition of human HepG2 cell line. Test compounds present at 10uM.
SMILES,Inhibition (Plasmodium falciparum [1]) [%],Inhibition (Plasmodium falciparum [2]) [%],Inhibition (HepG2) [%]
Br.CC1(C)NC(N)=NC(=N)N1OCCCSc1ccccc1,93,94,69
COc1ccc(CNCc2cccc(-c3ccc(-c4nc5cccc(C)c5[nH]4)s3)c2)cc1.O=C(O)C(F)(F)F,100,65,24
COc1ccc(Cn2ccc3c4c(N)nc(N)nc4ccc32)cc1,100,93,90
COc1ccccc1CNC(=O)c1cc(C2CC2)nc2c1cnn2C(C)C,94,92,47
Cc1c(Cl)ccc2sc(N3CCN(C(=O)c4ccc([N+](=O)[O-])o4)CC3)nc12,96,93,0
COc1ccc(-c2cccc(NC(=O)c3cccc(C#N)c3)c2)cc1CNC(C)C.O=C(O)C(F)(F)F,100,51,22
COc1cccc(CCc2c(CCNCCCCCCNCCc3ccccc3)ccc(OC)c2OC)c1.Cl,100,69,100
O=C(/C=C/c1ccc(Cl)c(Cl)c1)N1CCC(CN2CCC(c3c[nH]c4ccncc34)CC2)CC1,100,72,44
CCN1CCC(N(Cc2ccc(-c3ccc(C(F)(F)F)cc3)cc2)C(=O)Cn2c(CCc3cccc(F)c3F)cc(=O)c3c2CCC3)CC1.O=C(O)C(O)C(O)C(=O)O,89,85,49
CC(C)C[C@H](NC(=O)c1cc2ccccc2s1)C(=O)N[C@H]1CCN(Cc2ccc(OC[C@@H]3CCCN3C)c3ccccc23)C1.O=C(O)C(F)(F)F,100,93,69
CC(C)CN(C)Cc1ccc(-c2ccc(-c3nc4ccccc4[nH]3)s2)cc1,97,76,8
O=C(/C=C/c1ccc(Cl)c(Cl)c1)NCCCCCN1CCCN(C(=O)Nc2cc(F)cc(F)c2)CC1,94,1,4
C=C[C@]1(C)C[C@@H](OC(=O)c2n[nH]c3ccccc3c2=O)[C@]2(C)[C@H](C)CC[C@]3(CCC(=O)[C@H]32)[C@@H](C)[C@@H]1O,96,84,0
CN(C)c1nc(NN=Cc2cc(Cl)ccc2O)nc(Nc2ccc(F)cc2)n1,94,46,32
Br.COc1ccc(CC(C)CON2C(N)=NC(N)=NC2(C)C)cc1 (stereo not drawn),94,96,59
Fc1ccc(-c2csc3ncnc(Cl)c23)cc1,94,95,3
Cc1nn(-c2ccnc3cc(Cl)ccc23)c(C)c1C(=O)NCc1cc(Cl)cc(Cl)c1,97,53,0
COc1ccc2nccc(N3CCC(SCCNCc4ccc5c(n4)NC(=O)CO5)C3)c2n1.Cl (stereo not drawn),100,9,30
Cc1ccc(NC(=O)c2ccc(CN3CCCN(CC4CCCCC4)CC3)cc2)cc1.O=C(O)C(F)(F)F,93,42,41
O=[N+]([O-])c1ccc(C=NNc2nc(Nc3ccccc3)nc(Nc3ccccc3)n2)o1,94,61,5
CCCCCN1CCC(NC(=O)c2ccc(C(=O)Nc3ccc(C(C)C)cc3)cc2)C1.O=C(O)C(F)(F)F (stereo not drawn),95,17,38
